Shown are actives, neighbours in structure and some others; about 19% of the full set was active somewhere.
DT40 TDP1 no CPT: qHTS for Inhibitors of human tyrosyl-DNA phosphodiesterase 1 (TDP1): qHTS in cells in absence of CPT; DT40 Tdp1-/- hTDP1 cells, no CPT, ATP luminescence, 48 h; 15% of 420,000 active; Potency, µM (doses to about 46.2 µM), without a hit: at the top dose activity change, negative = growth inhibition, hits mostly inhibitors; AID 686978, 2013; further: potency means the concentration at half of the fitted maximal effect; nearly all actives have a fitted effect of over 55% in size
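Compound effects on proliferation are scored in DT40 Tdp1-/-;hTDP1 cells in the absence of CPT. ATP levels (CellTiter-Glo luminescence) are recorded after a ≥48 hr, 37 °C incubation.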
IL1B secr inh: inhibitors of inflammasome signaling (IL-1 beta secretion); THP-1 LPS/ATP IL-1B secretion, AlphaLISA, 16 h; hits give low values; activity change, % at 57.5 µM; 4.7% of 360,000 active; AID 743279; in the data active means activity change below about -50%; inconclusive means mostly about -30% to -49%
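Secreted IL-1B measured by AlphaLISA bead assay after 16 h compound exposure of THP-1 cells; compounds (final up to 57.5 uM) added 1 h before LPS (250 ng/mL) and ATP (1.25 mM) stimulation; lower signal means less secretion.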
ELG1 DNA repair: inhibitors of ELG1-dependent DNA repair in HEK293T cells. Potency, µM (top dose mostly 46.1 µM), inactives show at the highest dose activity change, negative = inhibition, usual class: inhibitors. 2.3% of 330,000 active. HEK293T ELG1-luciferase reporter, luminescence, 16 h; DNA damage induced by 5-fluorouridine. AID 504467; further: potency means the concentration at half of the fitted maximal effect; nearly all actives have a fitted effect of over 55% in size
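Quantitative HTS, concentration-response format. 2,000 cells/well co-treated with 5-fluorouridine and compound, 16 hr in 5% CO2 at 37 °C; ONE-Glo luminescence read after 30 min.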
TDP1 cell CPT: DT40-hTDP1 cell growth loss with CPT. chicken DT40 Tdp1-/-;hTDP1 cells + 20 nM CPT, ATP luminescence, 48 h. Potency, µM (series often up to 46.2 µM), for inactives: at the top dose activity change, negative = growth inhibition, hits mostly inhibitors. 12% of 420,000 active. AID 686979; further: potency means the concentration at half of the fitted maximal effect; nearly all actives have a fitted effect of over 55% in size
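Chicken DT40 Tdp1-/- cells complemented with human TDP1, 400 cells/well, exposed to compounds plus 20 nM camptothecin for at least 48 h at 37 C; viability read as ATP content by CellTiter-Glo luminescence.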
HT1080 IDH1KD tx: kills HT-1080 cells with IDH1 knockdown. HT-1080 IDH1 knockdown viability, ATP luminescence, 48 h. Potency, µM (series often up to 46.1 µM), for the others: at the highest dose activity, negative = toxicity, hits mostly cytotoxic. 2% of 360,000 active;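 further: potency means the concentration at half of the fitted maximal effect; 0% = DMSO wells and -100% = cell-free medium wells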
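IDH1KD HT-1080 cells, 750/well, RPMI + 5% FBS; compound pinned after 2 h settling; 48 h, 37 °C; CellTiter-Glo luminescence; % activity normalised to DMSO and no-cell wells; curves fitted, classed by r2 and efficacy.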
HT1080-NT tox: kills 2HG-producing HT-1080-NT fibrosarcoma cells; HT-1080-NT fibrosarcoma viability, CellTiter-Glo ATP luminescence, 48 h; Potency, µM (series often up to 46.1 µM), for inactives: at the highest dose activity, negative = less viability, most hits filed as cytotoxic; 1.6% of 360,000 active;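 further: NT is the 2HG producing partner of a matched IDH1 knockdown line; potency means the concentration at half of the fitted maximal effect; 0% = DMSO-treated cells and -100% = media-only wells without cells; nearly all actives have a fitted effect of over 55% in size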
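Viability by CellTiter-Glo luminescence after 48 h compound exposure at 37C of HT-1080-NT cells (750/well, RPMI, 5% FBS). % activity scaled between DMSO wells and medium-only wells, then curve-fitted and categorized by curve class.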
An asterisk follows results filed as active; i = inactive; ? = inconclusive; / = no result given. Unless noted, the call rests on the fitted dose curve; in most records, active means well fitted curve in the direction sought with a large enough effect; inconclusive means small, poorly fitted or top-dose-only effect, or another doubt; inactive means no such curve, though single readings can be large; an effect the other way counts as inactive or inconclusive. Unless noted, on the % scale 0 is the no-effect control and ±100 the full control effect.

SMILES	DT40 TDP1 no CPT	IL1B secr inh	ELG1 DNA repair	TDP1 cell CPT	HT1080 IDH1KD tx	HT1080-NT tox
CS(=O)(=O)N(CC(=O)N1CCCCCC1)c1cccc([N+](=O)[O-])c1	7%	1	28%	2%	10%	6%
Cc1ccc(OCC(=O)Nc2c3c(nn2C(C)(C)C)CS(=O)(=O)C3)cc1	-8%	i	0%	8%	3%	0%
COC(=O)CCCC[C@@H]1O[C@H](CCc2ccccc2)CC2=C1C(=O)OC(C)(C)O2	-85%	-6	/	?	-7%	-5%
CN(C)S(=O)(=O)c1cccc(NC(=S)N/N=C/c2ccc(O)c(O)c2O)c1	16µM*	-13	16µM*	?	-2%	-1%
Cc1ccc(C)c(Cn2c(C(C)O)nc3ccccc32)c1 (stereo unspecified)	?	12	6%	?	-4%	-1%
CC(=O)c1c(C)oc2c1C(=O)c1ccccc1C2=O	7.3µM*	35	12µM*	8.2µM*	-5%	-1%
CCOc1ccc(N(C)S(=O)(=O)c2cc(-c3cc(C)no3)ccc2OC)cc1	15µM*	-10	-14%	23µM*	-25%	-13%
CCCCCC(=O)N1C[C@H](O)[C@@H](n2cc(-c3ccc(F)cc3)nn2)C[C@@H]1c1ccc(Cl)cc1	18µM*	?	/	18µM*	?	?
COc1ccc(CCn2c(-c3cc([N+](=O)[O-])cc([N+](=O)[O-])c3)nc3nc4ccccc4nc32)cc1OC	23µM*	10	?	?	11%	3%
O=C(NC(c1ccccc1)C(Cl)Cl)c1ccccc1 (stereo unspecified)	-8%	8	-9%	-11%	5%	8%
CCCC(=O)N(CCN(Cc1ccccc1)C(=O)CCC)Cc1ccccc1	23µM*	-17	?	?	-14%	-4%
Cn1c(=O)c2[nH]c(NN=Cc3cccc(Br)c3)nc2n(C)c1=O	15µM*	-20	/	23µM*	-9%	-11%
O=C(C1CCC(CNS(=O)(=O)c2cccs2)CC1)N1CCN(c2ccc(Cl)cc2)CC1 (stereo unspecified)	4.1µM*	-15	?	6.5µM*	0%	?
CC(C)(C)c1ccc(C(=O)NCCC(=O)NCc2ccc(F)cc2)cc1	?	1	/	-21%	8%	3%
Cc1ncc(CN2CCCC(C(=O)Nc3ccc(-c4ccco4)cc3)C2)n1C (stereo unspecified)	21µM*	i	-3%	?	-16%	-19%
CCn1c(-c2cccnc2)nc2cc(NC(=O)COC)cc(C(=O)N3CCOc4ccccc4C3)c21	-12%	/	/	2%	/	/
CCOC(=O)c1c(C)n(S(=O)(=O)c2ccc(C)cc2)c2ccc(NS(=O)(=O)c3ccc(C)cc3)cc12	21µM*	/	/	18µM*	/	/
Cc1ccc(NC=C(S(=O)(=O)c2ccccc2)S(=O)(=O)c2ccccc2)cc1	?	-2	-5%	-17%	9%	9%
CCCNC(=O)c1c(N)n(-c2ccc3c(c2)OCO3)c2nc3ccccc3nc12	15µM*	-22	14%	8.2µM*	2%	4%
Cc1cccc(C)c1NC(=O)C(c1ccc(C#N)cc1)n1c(=O)c(-c2cc3ccccc3[nH]2)nc2ccccc21 (stereo unspecified)	9.2µM*	98	/	12µM*	?	?
COC(=O)c1ccc(C(=O)NCC2Cc3cccc(-c4ccc(C(=O)OC)cn4)c3O2)cc1 (stereo unspecified)	-26%	/	/	?	/	/
CCCCNC(=O)C1c2ccccc2OCC(=O)N1CCc1c[nH]c2ccccc12 (stereo unspecified)	?	7	/	7%	13%	1%
CC1=C(c2ccc(C)c(C)c2)S(=O)(=O)N=C1N1CCC(C(=O)NCc2ccc(C)o2)CC1	-17%	/	/	4%	/	/
COc1ccc(/C=C/C(=O)ONC2=NCCCCC2)cc1OC	?	-6	-8%	23µM*	?	-22%
Cc1ccc(NC(=O)C2CCN(c3nc(C)cc(C)n3)CC2)cc1	?	8	0%	?	4%	0%
